Measured values from PubChem BioAssay AID1159580 (chemical genetic matrix, 2015).
Out of some 5,500 compounds screened, about 2,000 (36%) were called active. Not shown: some 18% with an inconclusive outcome. Rule as the data show it: active = normalized growth mostly below about 0.91 (no sharp cut-off); inconclusive = no clear call, values can overlap the other calls; inactive = mostly above about 0.92. The list shows a part of the results.

Test: chemical genetic growth profiling, strain panel (AID 1159580);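 also: tested at 20 µM; growth read once vehicle control cultures reached saturation at 30 °C; 1 = growth at the plate median or of vehicle wells; lower values mean less growth of the strain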
Conditions: growth OD

Measured: normalized growth

Cc1[nH]c2ccccc2c1CN(C)C
inactive: S. cerevisiae deletion strains, locus YJR075W, strain HOC1, active compounds read low 1.03 | S. cerevisiae deletion strains, locus YKL009W, strain mrt4, active compounds read low 0.974 | S. cerevisiae deletion strains, locus YKL068W, active compounds read low 1.01 | S. cerevisiae deletion strains, locus YKL085W, strain MDH1 (second series), active compounds read low 0.997 | S. cerevisiae deletion strains, locus YKL085W, strain MDH1, active compounds read low 0.997 | S. cerevisiae deletion strains, locus YKL160W, strain elf1, active compounds read low 1.01 | S. cerevisiae deletion strains, locus YKL190W, strain CNB1, active compounds read low 1.02 | S. cerevisiae deletion strains, locus YKR001C, strain vps1, active compounds read low 1.01 | S. cerevisiae deletion strains, locus YKR026C, strain gcn3, active compounds read low 1.02 | S. cerevisiae deletion strains, locus YKR091W, strain srl3, active compounds read low 1.01 | S. cerevisiae deletion strains, locus YLL001W, strain dnm1, active compounds read low 1.01 | S. cerevisiae deletion strains, locus YLL026W, active compounds read low 1.02 | S. cerevisiae deletion strains, locus YLL041C, strain sdh2, active compounds read low 1.01 | S. cerevisiae deletion strains, locus YLR027C, strain aat2, active compounds read low 1.01 | S. cerevisiae deletion strains, locus YLR039C, strain RIC1, active compounds read low 1.1 | S. cerevisiae deletion strains, locus YLR058C, strain SHM2, active compounds read low 1.03 | S. cerevisiae deletion strains, locus YLR102C, strain apc9, active compounds read low 1 | S. cerevisiae deletion strains, locus YLR113W, strain HOG1, active compounds read low 1 | S. cerevisiae deletion strains, locus YLR221C, strain rsa3, active compounds read low 1.01 | S. cerevisiae deletion strains, locus YLR258W, strain gsy2, active compounds read low 1 | S. cerevisiae deletion strains, locus YLR262C, strain YPT6 (second series), active compounds read low 1.01 | S. cerevisiae deletion strains, locus YLR262C, strain YPT6, active compounds read low 1.05 | S. cerevisiae deletion strains, locus YLR268W, strain sec22, active compounds read low 0.979 | S. cerevisiae deletion strains, locus YLR320W, strain mms22, active compounds read low 1.04 | S. cerevisiae deletion strains, locus YLR330W, strain CHS5, active compounds read low 1 | S. cerevisiae deletion strains, locus YLR342W, strain FKS1 (second series), active compounds read low 1.02 | S. cerevisiae deletion strains, locus YLR342W, strain FKS1, active compounds read low 1.01 | S. cerevisiae deletion strains, locus YLR357W, strain rsc2, active compounds read low 1 | S. cerevisiae deletion strains, locus YLR370C, strain arc18, active compounds read low 1.03 | S. cerevisiae deletion strains, locus YLR371W, strain rom2, active compounds read low 1.01 | S. cerevisiae deletion strains, locus YLR384C, strain iki3, active compounds read low 1.03 | S. cerevisiae deletion strains, locus YLR418C, strain cdc73, active compounds read low 0.983 | S. cerevisiae deletion strains, locus YML016C, strain PPZ1, active compounds read low 0.996 | S. cerevisiae deletion strains, locus YML032C, strain rad52, active compounds read low 0.981 | S. cerevisiae deletion strains, locus YML120C, strain ndi1, active compounds read low 1.01 | S. cerevisiae deletion strains, locus YML124C, strain tub3, active compounds read low 0.991 | S. cerevisiae deletion strains, locus YMR058W, strain fet3, active compounds read low 1.02 | S. cerevisiae deletion strains, locus YMR078C, strain ctf18, active compounds read low 0.991 | S. cerevisiae deletion strains, locus YMR125W, strain sto1, active compounds read low 1.01 | S. cerevisiae deletion strains, locus YMR129W, active compounds read low 1.02 | S. cerevisiae deletion strains, locus YMR205C, strain PFK2, active compounds read low 1.06 | S. cerevisiae deletion strains, locus YMR223W, strain ubp8, active compounds read low 0.977 | S. cerevisiae deletion strains, locus YMR231W, strain pep5, active compounds read low 1.02 | S. cerevisiae deletion strains, locus YMR263W, strain SAP30, active compounds read low 1.02 | S. cerevisiae deletion strains, locus YMR307W, strain GAS1, active compounds read low 1.15 | S. cerevisiae deletion strains, locus YNL067W, strain RPL9B, active compounds read low 1.02 | S. cerevisiae deletion strains, locus YNL071W, strain lat1, active compounds read low 1.01 | S. cerevisiae deletion strains, locus YNL128W, strain TEP1, active compounds read low 1 | S. cerevisiae deletion strains, locus YNL183C, strain NPR1, active compounds read low 0.94 | S. cerevisiae deletion strains, locus YNL209W, strain ssb2, active compounds read low 1.04 | S. cerevisiae deletion strains, locus YNL233W, strain BNI4, active compounds read low 1.05 | S. cerevisiae deletion strains, locus YNL248C, strain rpa49, active compounds read low 1.02 | S. cerevisiae deletion strains, locus YNL250W, strain rad50, active compounds read low 0.98 | S. cerevisiae deletion strains, locus YNL271C, strain bni1, active compounds read low 0.995 | S. cerevisiae deletion strains, locus YNL298W, strain CLA4, active compounds read low 0.985 | S. cerevisiae deletion strains, locus YNL307C, strain MCK1, active compounds read low 1 | S. cerevisiae deletion strains, locus YNL322C, strain KRE1 (second series), active compounds read low 1.02 | S. cerevisiae deletion strains, locus YNR049C, strain mso1, active compounds read low 1.03 | S. cerevisiae deletion strains, locus YNR052C, strain pop2, active compounds read low 0.994 | S. cerevisiae deletion strains, locus YOL012C, strain htz1 1.39 | S. cerevisiae deletion strains, locus YOL147C, strain pex11, active compounds read low 0.993 | S. cerevisiae deletion strains, locus YOR001W, strain rrp6, active compounds read low 1.02 | S. cerevisiae deletion strains, locus YOR061W, strain CKA2, active compounds read low 1.02 | S. cerevisiae deletion strains, locus YOR069W, strain VPS5, active compounds read low 0.995 | S. cerevisiae deletion strains, locus YOR070C, strain gyp1, active compounds read low 1.02 | S. cerevisiae deletion strains, locus YOR080W, strain dia2, active compounds read low 1.03 | S. cerevisiae deletion strains, locus YOR083W, strain WHI5, active compounds read low 1.01 | S. cerevisiae deletion strains, locus YOR106W, strain vam3, active compounds read low 1.04 | S. cerevisiae deletion strains, locus YOR136W, strain idh2, active compounds read low 0.975 | S. cerevisiae deletion strains, locus YOR144C, strain elg1, active compounds read low 0.999 | S. cerevisiae deletion strains, locus YOR184W, strain ser1, active compounds read low 1.02 | S. cerevisiae deletion strains, locus YOR231W, strain MKK1, active compounds read low 0.987 | S. cerevisiae deletion strains, locus YOR265W, strain rbl2, active compounds read low 1.02 | S. cerevisiae deletion strains, locus YOR270C, strain vph1, active compounds read low 1.07 | S. cerevisiae deletion strains, locus YOR290C, strain snf2, active compounds read low 1.01 | S. cerevisiae deletion strains, locus YOR316C, strain cot1, active compounds read low 0.992 | S. cerevisiae deletion strains, locus YPL051W, strain arl3, active compounds read low 1.03 | S. cerevisiae deletion strains, locus YPL055C, strain LGE1, active compounds read low 1.06 | S. cerevisiae deletion strains, locus YPL078C, strain atp4, active compounds read low 1 | S. cerevisiae deletion strains, locus YPL106C, strain sse1, active compounds read low 1.04 | S. cerevisiae deletion strains, locus YPL240C, strain hsp82, active compounds read low 1.01 | S. cerevisiae deletion strains, locus YPL256C, strain CLN2, active compounds read low 0.991 | S. cerevisiae deletion strains, locus YPR119W, strain clb2, active compounds read low 0.992 | S. cerevisiae deletion strains, locus YPR141C, strain kar3, active compounds read low 1 | S. cerevisiae deletion strains, locus YPR163C, strain tif3, active compounds read low 0.996 | S. cerevisiae deletion strains, locus YPR167C, strain met16, active compounds read low 0.988 | S. cerevisiae deletion strains, strain wtn01, active compounds read low 0.966 | S. cerevisiae strains, strain wild type, active compounds read low 1.03
